Our source for the binding signal values is PMC9838217, “Structure of SALL4 zinc finger domain reveals link between AT-rich DNA binding and Okihiro syndrome”.

Test in all cases: HT-SELEX; high values mean tight binding
Common to all, as to conditions: protein: recombinant; vector His6-GST; dsDNA, one strand shown

In one assay the target is T1, SALL4 ZFC4 WT (HT-SELEX) (Mus musculus, UniProt Q8BX22 870-940).
T1 sequence: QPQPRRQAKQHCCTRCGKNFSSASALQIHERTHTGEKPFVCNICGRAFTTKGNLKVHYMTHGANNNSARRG
The method in brief:
(§1)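 DNA from a random library (1.5 µg in the first cycle, 200 ng afterwards) was incubated with purified recombinant mouse SALL4 zinc finger cluster 4, residues 870–940 (1 µg), for 10 min at room temperature in 100 µl buffer: 10 mM Tris–HCl pH 7.5, 50 mM NaCl, poly(dI-dC), DTT. Bound complexes were pulled down on Ni2+ beads, washed and PCR-amplified, and the selection was repeated for up to 6 cycles in triplicate. MiSeq reads were scanned for 6-mers, and binding signal is each canonical k-mer's read fraction as fold change over the initial random library.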

The target of assay [1] is T2, SALL4 ZFC4 R900W (HT-SELEX) (Mus musculus, UniProt Q8BX22 870-940, R900W).
T2 sequence: T1 sequence with R31W
The method in brief: as §1

Assay [2] deals with T3, SALL4 ZFC4 G921D (HT-SELEX) (Mus musculus, UniProt Q8BX22 870-940, G921D).
T3 sequence: T1 sequence with G52D
The method in brief: as §1

Changes are numbered by the printed parent chain.

As for CCAGAC, the binding signal turned out to be 0.368 ± 0.0286 fold-change vs cycle 0 with SALL4 ZFC4 WT (HT-SELEX), 0.471 ± 0.0141 fold-change vs cycle 0 in assay [1] and 0.553 ± 0.0511 fold-change vs cycle 0 in assay [2].
For AGAGTG, in that order: 0.822 ± 0.0341 fold-change vs cycle 0, 0.925 ± 0.0332 fold-change vs cycle 0 and 0.97 ± 0.0268 fold-change vs cycle 0.
For GCATCA, in that order: 0.645 ± 0.017 fold-change vs cycle 0, 0.724 ± 0.00868 fold-change vs cycle 0 and 0.83 ± 0.0436 fold-change vs cycle 0.
For GTAGTA, in that order: 1.29 ± 0.036 fold-change vs cycle 0, 1.41 ± 0.0747 fold-change vs cycle 0 and 1.33 ± 0.0906 fold-change vs cycle 0.
CATCTA: the figures for the binding signal (in the assay with SALL4 ZFC4 WT (HT-SELEX); in assay [1]; in assay [2]) were 1.33 ± 0.0229 fold-change vs cycle 0, 1.41 ± 0.0368 fold-change vs cycle 0 and 1.38 ± 0.068 fold-change vs cycle 0, respectively.
As for CTTAAG, the values for the binding signal (in the assay with SALL4 ZFC4 WT (HT-SELEX); in assay [1]; in assay [2]) were 1.38 ± 0.0318 fold-change vs cycle 0, 1.56 ± 0.0368 fold-change vs cycle 0 and 1.46 ± 0.11 fold-change vs cycle 0, respectively.
For CCCGAA, in that order: 0.314 ± 0.0034 fold-change vs cycle 0, 0.403 ± 0.0174 fold-change vs cycle 0 and 0.512 ± 0.0767 fold-change vs cycle 0.
Turning to GATATA, the binding signal is 2.54 ± 0.207 fold-change vs cycle 0 in the assay with SALL4 ZFC4 WT (HT-SELEX), 1.98 ± 0.124 fold-change vs cycle 0 in assay [1] and 1.77 ± 0.173 fold-change vs cycle 0 in assay [2].
For ACCAGC, in that order: 0.312 ± 0.0135 fold-change vs cycle 0, 0.369 ± 0.00921 fold-change vs cycle 0 and 0.497 ± 0.0437 fold-change vs cycle 0.
The corresponding values for AATTCC are 1.34 ± 0.0764 fold-change vs cycle 0, 1.36 ± 0.0844 fold-change vs cycle 0 and 1.31 ± 0.0693 fold-change vs cycle 0.
Turning to CCATTA, the binding signal came to 1.33 ± 0.0471 fold-change vs cycle 0 with SALL4 ZFC4 WT (HT-SELEX), 1.4 ± 0.0728 fold-change vs cycle 0 in assay [1] and 1.32 ± 0.097 fold-change vs cycle 0 in assay [2].
The corresponding values for AGTGAT are 1.45 ± 0.0292 fold-change vs cycle 0, 1.59 ± 0.0395 fold-change vs cycle 0 and 1.53 ± 0.097 fold-change vs cycle 0.
The corresponding values for CACGTA are 0.686 ± 0.0318 fold-change vs cycle 0, 0.787 ± 0.0109 fold-change vs cycle 0 and 0.842 ± 0.0109 fold-change vs cycle 0.
For TACTCA, in that order: 1.43 ± 0.0381 fold-change vs cycle 0, 1.5 ± 0.0664 fold-change vs cycle 0 and 1.42 ± 0.0998 fold-change vs cycle 0.
For the sequence ATTAAT, the binding signal with SALL4 ZFC4 WT (HT-SELEX) was found to be 6.27 ± 0.662 fold-change vs cycle 0; in assay [1] it was 2.77 ± 0.256 fold-change vs cycle 0; in assay [2] it was 2.34 ± 0.327 fold-change vs cycle 0.
The corresponding values for CACTGC are 0.334 ± 0.0238 fold-change vs cycle 0, 0.388 ± 0.00394 fold-change vs cycle 0 and 0.511 ± 0.0704 fold-change vs cycle 0.
Regarding AGACAG, the binding signal with SALL4 ZFC4 WT (HT-SELEX) came out at 0.803 ± 0.00959 fold-change vs cycle 0; in assay [1], 0.914 ± 0.0204 fold-change vs cycle 0; in assay [2] it was 0.943 ± 0.0351 fold-change vs cycle 0.
The corresponding values for GATTGA are 1.34 ± 0.0367 fold-change vs cycle 0, 1.46 ± 0.0217 fold-change vs cycle 0 and 1.43 ± 0.0387 fold-change vs cycle 0.
On to CTGCTA, for which the binding signal in the assay with SALL4 ZFC4 WT (HT-SELEX) stood at 0.699 ± 0.028 fold-change vs cycle 0; in assay [1], 0.757 ± 0.0335 fold-change vs cycle 0; in assay [2], 0.816 ± 0.0523 fold-change vs cycle 0.
In the case of ACCCAT, the binding signal in the assay with SALL4 ZFC4 WT (HT-SELEX) stood at 0.847 ± 0.0456 fold-change vs cycle 0; in assay [1], 0.916 ± 0.0414 fold-change vs cycle 0; in assay [2] it was 0.954 ± 0.0193 fold-change vs cycle 0.
As for TTTAAA, the binding signal with SALL4 ZFC4 WT (HT-SELEX) worked out at 2.46 ± 0.106 fold-change vs cycle 0; in assay [1] it was 2.33 ± 0.125 fold-change vs cycle 0; in assay [2] it was 2.04 ± 0.174 fold-change vs cycle 0.
On to ACGTGA, for which the binding signal with SALL4 ZFC4 WT (HT-SELEX) stood at 0.774 ± 0.0226 fold-change vs cycle 0; in assay [1] it was 0.876 ± 0.021 fold-change vs cycle 0; in assay [2] it was 0.931 ± 0.0233 fold-change vs cycle 0.
The corresponding values for AAATAT are 5.57 ± 0.542 fold-change vs cycle 0, 2.36 ± 0.147 fold-change vs cycle 0 and 2.07 ± 0.227 fold-change vs cycle 0.
GGGTAA: the binding signal is 0.818 ± 0.0379 fold-change vs cycle 0 with SALL4 ZFC4 WT (HT-SELEX), 0.955 ± 0.0325 fold-change vs cycle 0 in assay [1] and 0.918 ± 0.0131 fold-change vs cycle 0 in assay [2].
As for CCCTAC, the results for the binding signal (with SALL4 ZFC4 WT (HT-SELEX); in assay [1]; in assay [2]) were 0.441 ± 0.0346 fold-change vs cycle 0, 0.512 ± 0.0309 fold-change vs cycle 0 and 0.603 ± 0.047 fold-change vs cycle 0, respectively.
Consider AGGAAT, for which the binding signal in the assay with SALL4 ZFC4 WT (HT-SELEX) was determined as 1.52 ± 0.0788 fold-change vs cycle 0; in assay [1], 1.63 ± 0.0707 fold-change vs cycle 0; in assay [2], 1.49 ± 0.113 fold-change vs cycle 0.
For AGTAGA, in that order: 1.33 ± 0.0604 fold-change vs cycle 0, 1.54 ± 0.0844 fold-change vs cycle 0 and 1.41 ± 0.124 fold-change vs cycle 0.
In the case of CTAATA, the binding signal with SALL4 ZFC4 WT (HT-SELEX) worked out at 2.24 ± 0.127 fold-change vs cycle 0; in assay [1], 2.01 ± 0.099 fold-change vs cycle 0; in assay [2] it was 1.81 ± 0.144 fold-change vs cycle 0.
Regarding GGAACA, the binding signal worked out at 0.762 ± 0.0355 fold-change vs cycle 0 in the assay with SALL4 ZFC4 WT (HT-SELEX), 0.882 ± 0.0371 fold-change vs cycle 0 in assay [1] and 0.956 ± 0.0475 fold-change vs cycle 0 in assay [2].
For GGGATA, in that order: 0.88 ± 0.0566 fold-change vs cycle 0, 0.967 ± 0.0568 fold-change vs cycle 0 and 0.94 ± 0.0469 fold-change vs cycle 0.
The corresponding values for CATACC are 0.854 ± 0.0198 fold-change vs cycle 0, 0.927 ± 0.0242 fold-change vs cycle 0 and 0.944 ± 0.0221 fold-change vs cycle 0.
Turning to GCAGTA, the binding signal with SALL4 ZFC4 WT (HT-SELEX) is 0.609 ± 0.0122 fold-change vs cycle 0; in assay [1], 0.693 ± 0.0275 fold-change vs cycle 0; in assay [2], 0.766 ± 0.032 fold-change vs cycle 0.
Consider AATAAC, for which the binding signal in the assay with SALL4 ZFC4 WT (HT-SELEX) turned out to be 2.58 ± 0.181 fold-change vs cycle 0; in assay [1], 2.03 ± 0.114 fold-change vs cycle 0; in assay [2], 1.79 ± 0.168 fold-change vs cycle 0.
With AGATCT, the binding signal with SALL4 ZFC4 WT (HT-SELEX) worked out at 1.31 ± 0.115 fold-change vs cycle 0; in assay [1], 1.45 ± 0.063 fold-change vs cycle 0; in assay [2], 1.47 ± 0.0799 fold-change vs cycle 0.
The corresponding values for CTCGAG are 0.462 ± 0.0432 fold-change vs cycle 0, 0.548 ± 0.0598 fold-change vs cycle 0 and 0.638 ± 0.046 fold-change vs cycle 0.
For GACCTA, in that order: 0.743 ± 0.0147 fold-change vs cycle 0, 0.857 ± 0.0141 fold-change vs cycle 0 and 0.926 ± 0.0368 fold-change vs cycle 0.
For CCACAA, in that order: 0.612 ± 0.0144 fold-change vs cycle 0, 0.71 ± 0.0271 fold-change vs cycle 0 and 0.759 ± 0.0161 fold-change vs cycle 0.
On to AACCTA, for which the binding signal with SALL4 ZFC4 WT (HT-SELEX) was found to be 1.37 ± 0.0609 fold-change vs cycle 0; in assay [1], 1.47 ± 0.0701 fold-change vs cycle 0; in assay [2] it was 1.4 ± 0.0994 fold-change vs cycle 0.
GGTGTA: the binding signal is 0.751 ± 0.0241 fold-change vs cycle 0 in the assay with SALL4 ZFC4 WT (HT-SELEX), 0.855 ± 0.0293 fold-change vs cycle 0 in assay [1] and 0.889 ± 0.0301 fold-change vs cycle 0 in assay [2].
For GCATAC, in that order: 0.665 ± 0.00696 fold-change vs cycle 0, 0.738 ± 0.0335 fold-change vs cycle 0 and 0.819 ± 0.0421 fold-change vs cycle 0.
Regarding CTGGAC, the results for the binding signal (in the assay with SALL4 ZFC4 WT (HT-SELEX); in assay [1]; in assay [2]) were 0.396 ± 0.0407 fold-change vs cycle 0, 0.495 ± 0.0552 fold-change vs cycle 0 and 0.584 ± 0.0722 fold-change vs cycle 0, respectively.
For AAGCTA, in that order: 1.18 ± 0.0764 fold-change vs cycle 0, 1.3 ± 0.0578 fold-change vs cycle 0 and 1.28 ± 0.0869 fold-change vs cycle 0.
